From PubChem
A selection: hits, their analogues and other compounds. The true share with any hit is near 4.8%.
hcDAF12 agonist – activators of H. contortus DAF-12 nuclear receptor. activation, % at 6.8 µM. AID 652067. HEK293 hcDAF-12 lit1-tk-luc reporter, luminescence; 0% DMSO, 100% Δ7-dafachronic acid. 1.4% of 370,000 active;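 active = activation above the mean of all tested compounds plus 3 SD, cut at about 5.5% in these data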;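 also: 100% = response to 3 µM Δ7-dafachronic acid high control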
DAX1 inh-1 – NR0B1 (DAX1) inhibition. AID 504766. P51843. inhibition, % at 6.75 µM. HEK293 Gal4-DAX1 luciferase reporter, luminescence. 0.99% of 340,000 active;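 active = inhibition above the mean over all tested compounds plus 3 SD, cut at about 4.2% in these data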;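 also: 0% = DAX1-transfected cells with DMSO and 100% = empty-vector control cells with DMSO; inhibition shows as a rise in luminescence from relieved DAX1 repression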
DAX1 inh-2 – inhibitors of DAX1 repression of SF-1 activated StAR promoter; HEK293T StAR-luciferase reporter, SF-1/DAX-1 repression relief; inhibition, % at 6.8 µM; 1.1% of 370,000 active; AID 652010;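 active = inhibition above the mean over all tested compounds plus 3 SD, cut at about 3.6% in these data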;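 also: 0% = DAX-1 cells with DMSO and 100% = cells lacking DAX-1 with DMSO; higher inhibition means more luminescence from relief of DAX-1 repression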
hgDAF12 agonist – activates the H. glycines DAF-12 receptor ligand-binding domain; HEK293 GAL4-hgDAF12 UAS-luciferase reporter, agonist luminescence; normalized to butyrate control; AID 687014; activation, % at 6.8 µM; 1.8% of 370,000 active;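 active = activation above a cutoff set at the mean of all screened compounds plus 3 SD, cut at about 10% in these data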;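 also: 0% = DMSO wells and 100% = sodium butyrate wells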
SMARCA2 act – increases SMARCA2 function in MMTV reporter cells; MG213 cells, MMTV-luciferase reporter, dexamethasone, overnight; activation, % at 9.1 µM; 1% of 370,000 active; AID 652017; in the data active = activation above about 7.8%;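 also: 0% = vehicle wells and 100% = reference activator wells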
ssDAF12 agonist – S. stercoralis DAF-12 activation, primary screen | HEK293 ssDAF-12/GRIP1 lit1-tk-luc reporter, luminescence; % of 3 µM dafachronic acid response | activation, % at 6.8 µM | 1% of 370,000 active | AID 652126;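 active = activation above the mean over all tested compounds plus 3 SD, cut at about 0.9% in these data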;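 also: 0% = DMSO-only wells and 100% = 3 µM delta7-dafachronic acid wells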
DAX1 inh confirm – confirmation of human DAX1 (NR0B1) inhibitors; inhibition, % at 6.8 µM; 87% of 2,400 active; HEK293T StAR-promoter luciferase reporter, SF-1/DAX-1 repression; shares compounds with DAX1 inh-2;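 active = inhibition above the average of every tested compound plus 3 SD, cut at about 3.8% in these data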;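 also: 0% = DAX-1 cells with DMSO and 100% = no DAX-1 control cells with DMSO; active compounds raise luminescence by relieving repression of the StAR reporter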
Target sequence (P51843 whole entry, looked up): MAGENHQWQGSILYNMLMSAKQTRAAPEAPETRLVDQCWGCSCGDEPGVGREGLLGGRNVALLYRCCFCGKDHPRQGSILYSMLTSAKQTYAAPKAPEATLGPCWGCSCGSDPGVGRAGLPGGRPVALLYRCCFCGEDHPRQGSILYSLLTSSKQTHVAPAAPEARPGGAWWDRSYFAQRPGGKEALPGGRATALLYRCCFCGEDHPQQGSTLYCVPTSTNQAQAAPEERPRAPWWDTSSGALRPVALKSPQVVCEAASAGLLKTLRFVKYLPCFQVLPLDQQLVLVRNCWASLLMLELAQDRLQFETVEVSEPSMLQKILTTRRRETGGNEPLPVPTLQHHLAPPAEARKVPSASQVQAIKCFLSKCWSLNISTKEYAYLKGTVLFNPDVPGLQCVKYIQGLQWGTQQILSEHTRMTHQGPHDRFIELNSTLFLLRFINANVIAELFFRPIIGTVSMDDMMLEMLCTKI
SF1 AF2mut Luc – nonselective inhibitor or artifact in SF-1 mutant DAX1 counter-screen | shares compounds with DAX1 inh-2 | HEK293 StAR-luciferase, SF-1 AF2 mutant, luminescence | inhibition, % at 6.8 µM | 78% of 2,400 active | AID 652136;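 active = inhibition above the mean of all tested compounds plus 3 SD, cut at about 3% in these data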;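 also: 0% = DAX-1 transfected cells with DMSO and 100% = cells without DAX-1 with DMSO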
An asterisk follows results filed as active; . = not tested or not shown.

SMILES	hcDAF12 agonist	DAX1 inh-1	DAX1 inh-2	hgDAF12 agonist	SMARCA2 act	ssDAF12 agonist	DAX1 inh confirm	SF1 AF2mut Luc
Cc1ccccc1Nc1nc(N)nc(CSc2ccc(F)cc2)n1	5	7.5*	6.7*	12*	3	1	11*	4.6*
COc1ccc(-c2nc3c(C)cc(Br)cn3c2Cc2cccc(Cl)c2)cc1OC	-1	.	0	0	-3	-1	.	.
COc1ccc(N=[N+]([O-])c2ccc(OC)cc2)cc1	5	1	7.9*	9	1	1	16*	6.8*
O=C(NN=C1CCCC1)c1[nH]c2ccc(Cl)cc2c1-c1ccccc1	1	.	0	0	0	-1	.	.
Cc1ccc(NC(=O)c2ccc3c(c2)OCCO3)nc1	1	-1	6.1*	12*	3	0	3	1
Cc1cc(N2CCCCC2)n2ncc(-c3ccccc3)c2n1	5	-1	2	3	0	-1	.	.
Cc1ccc(-n2nc(C)c3c(C)c(CCC(=O)NCC4CCCO4)c(=O)n(C)c32)cc1 (stereo not drawn)	0	1	0	0	-1	-1	.	.
COc1ccc(Nc2nc3ccccc3s2)cc1	4	4.3*	5.5*	27*	5	0	12*	7.3*
O=C(CCCC(=O)OCC(=O)c1cccs1)Nc1ccc(F)cc1	1	0	0	-3	2	-2	.	.
Cc1ccc(NC(=O)CN(C)C(=O)Cc2c(Cl)cccc2Cl)cc1	-1	-1	0	2	-2	-1	.	.
O=C(CSc1nnc(-c2ccccn2)o1)Nc1ccccc1F	5	1	14*	12*	0	0	15*	6.3*
Cc1nn(S(=O)(=O)c2ccccc2)c(C)c1Sc1ccc([N+](=O)[O-])cc1	-3	-1	-2	-2	-3	-2	.	.
Cc1ccccc1NC(=O)C(C)N1C(=O)c2ccccc2C1=O (stereo not drawn)	-1	-1	0	2	4	0	.	.
CCN(CC(=O)Nc1ccc2c(c1)OCCO2)C(=O)c1ccc(C(F)(F)F)cc1	3	1	5.2*	7	2	-1	5.9*	3.0*
CCCCN(CC)CCCNC(=O)c1cc2c(=O)n(C)c3ccccc3c2n1C	-1	3	4.7*	1	0	-2	8.7*	2
Cc1ccc(CNC(=O)COC(=O)c2ccc(Br)cc2)cc1	1	0	0	0	-2	-1	.	.
CCOC(=O)/C=C/C(=O)Nc1ccc(S(=O)(=O)Nc2nccs2)cc1	-1	2	0	2	0	-1	.	.
CC(C)CN1C(=O)[C@@]2(CC(=O)N(C)C2c2ccccc2)c2cc(-n3cc(CCc4ccccc4)nn3)ccc21 (stereo partly drawn)	-3	.	2	0	-5	-1	.	.
Cc1cscc1-c1ccc(C(=O)Nc2c(C)cccc2C)o1	-3	.	4.5*	-4	-4	-1	-1	0
COC(=O)c1ccc(NC(=O)CSc2ccccc2)cc1	1	7.4*	2	5	1	0	.	.
O=C(O)c1ccccc1Cc1ccc2c(c1)CCCC2	0	-1	-1	4	-2	-1	.	.
Cc1cccc(NS(=O)(=O)c2ccc(C(=O)NCC3(N4CCCCC4)CCCCC3)cc2)c1C	4	1	7.3*	2	0	0	9.7*	6.6*
COc1cc(NS(=O)(=O)c2cc(NC(C)=O)ccc2OC)c(OC)cc1NC(=O)c1ccccc1	1	-1	0	0	3	-1	.	.
COc1ccc(/C(N)=N/OC(=O)c2cccs2)cc1OC	0	3	8.3*	8	6	-1	6.2*	6.1*
CC(=O)Nc1cccc(C(=O)NNC(=O)c2n[nH]c(=O)c3ccccc23)c1	2	1	0	1	0	-1	.	.
CC(=O)Nc1ccc(NC(=O)c2ccccc2-n2cnnn2)cc1	3	1	0	0	-2	-1	.	.
CN(C)c1ccc(/C=N/N2C(=S)SC(C)(C)C2N(O)C(=O)Nc2ccc([N+](=O)[O-])cc2)cc1 (stereo not drawn)	0	0	0	2	-3	-1	.	.
